These compounds were tested against Voltage-gated potassium channel subunit beta-2 (Rattus norvegicus) (UniProt P62483) (assay: enhancers of rat Kvbeta2 NADPH turnover – biochemical, NADPH fluorescence, primary screen (AID 623;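 further: fluorescence intensity change per second fitted from 20 to 320 s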)). Conditions: Recombinant KvBeta, NADPH fluorescence decrease slope, 10 min; at 10 µM; stronger effect = lower value;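 active means NADPH fluorescence slope more negative than the mean of all samples by about 3 SD, 99.7% confidence; inactive means the rest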.
Chain of Voltage-gated potassium channel subunit beta-2 (Rattus norvegicus) (P62483 whole entry, looked up): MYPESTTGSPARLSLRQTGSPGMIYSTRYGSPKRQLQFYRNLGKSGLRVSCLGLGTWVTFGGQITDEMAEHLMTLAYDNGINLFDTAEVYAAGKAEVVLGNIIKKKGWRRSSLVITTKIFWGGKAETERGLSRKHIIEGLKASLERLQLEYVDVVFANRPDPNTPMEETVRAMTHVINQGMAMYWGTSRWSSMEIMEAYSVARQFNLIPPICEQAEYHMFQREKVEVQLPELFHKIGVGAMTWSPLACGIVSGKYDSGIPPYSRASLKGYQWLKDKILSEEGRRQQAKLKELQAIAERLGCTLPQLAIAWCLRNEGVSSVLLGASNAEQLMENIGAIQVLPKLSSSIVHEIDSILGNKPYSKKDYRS

NADPH fluorescence slope, inactive:
CCc1nnc(NC(=O)OCc2ccccc2)s1 -1.5e-05
O=C(C1CC1)N(Cc1ccco1)c1nc(-c2ccccc2)cs1 -8.7e-05
Cc1ccccc1OCCN1C(=O)NC2(CCc3ccccc32)C1=O (stereo not given) -1.6e-05
COc1ccc(OC(C)C(=O)N2CC(C)OC(C)C2)cc1 (stereo not given) 1.5e-06
CCOC(=O)C(C)On1c(SC(C)C(=O)OCC)nc2ccccc2c1=O (stereo not given) -5.7e-05
O=C(COC(=O)Cc1cccc(C(F)(F)F)c1)NCC1CCCO1 (stereo not given) -0.000214
CCCc1[nH]nc2c1C(c1cccc(OC(=O)c3ccco3)c1)C(C#N)=C(N)O2 (stereo not given) -8.2e-06
CS(=O)(=O)N(CC(=O)N1CCN(c2cccc(Cl)c2)CC1)C1CCCCC1 -4.3e-05
Clc1ccccc1OCc1nn2c(-c3ccncc3)nnc2s1 -6.4e-05
Cc1cccc(N2CCN(C(=O)c3cc4c(=O)[nH]c5ccccc5c4n3C)CC2)c1C -2.8e-05
N#CC(C(=O)C1CCCCC1)c1nc2ccccc2[nH]1 (stereo not given) 3e-06
Cc1nc2ccccc2c2oc(C(=O)NCc3ccccn3)cc12 7.6e-05
COCCN(CC(=O)NC1CCCCC1)C(=O)CSc1nc2ccccc2o1 2.1e-05
Cc1ncoc1C(=O)Nc1cccc(Cl)c1C 8.7e-06
COc1cccc(OC)c1C(=O)N1CCOCC1 -3.1e-05
COC(=O)c1ccccc1NC(=O)c1noc2c1CC(C(C)(C)C)CC2 (stereo not given) -3.2e-05
Cc1ccc(-c2cc(C(F)F)nc(NCc3cccnc3)n2)cc1 -1.4e-06
O=C(NCc1ccccc1)N1CCn2c(nc3ccccc32)C1 -2.6e-05
COc1ccc(CN(C)CC(=O)c2c(N)n(Cc3ccccc3)c(=O)n(C)c2=O)c(OC)c1 -1.3e-05
Cc1nc(C)c(C(=O)Nc2ccc(Oc3ccccc3)cc2)o1 -2.3e-05
CCOc1ccc2nc(NC(=O)C(NS(=O)(=O)c3cccs3)C(C)C)sc2c1 (stereo not given) 2.6e-05
CC1CCN(CCCNC(=O)c2cn(C)c3ccc(S(=O)(=O)N4CCCC4)cc3c2=O)CC1 -5.9e-05
COCCN1C(=O)C(=O)/C(=C(/O)c2cccc(OC)c2)C1c1ccncc1 (stereo not given) -8.8e-06
C[C@H](NC(=O)Nc1ccccc1F)C(=O)O 5.1e-05
Nc1c(Sc2ccccc2)c(=O)[nH]c(=O)n1Cc1ccccc1 -4.4e-06
Cc1ccc(C)c(Cn2c(=O)n(CCC(=O)NCc3ccco3)c(=O)c3sccc32)c1 -5.2e-06
CCn1c(=S)sc2nc(C)sc21 3.2e-06
CC(C)(C)OC(=O)N1CCOCCOCCN(C(=O)OC(C)(C)C)CCOCCOCC1 -6.4e-05
O=C(NC1CCCCC1)C(c1ccco1)N(Cc1cccnc1)C(=O)C1COc2ccccc2O1 (stereo not given) -1e-05
COC(=O)c1c(-c2ccc(F)cc2)noc1N -6.3e-06
Cn1ccnc1C(O)c1ccco1 (stereo not given) 2.5e-05
O=C(NCCN1CCOCC1)c1ccc2c(c1)N(Cc1ccccc1)C(=O)CS2 2e-05
N#CC1=C(N)n2c(s/c(=C\c3ccco3)c2=O)=C(C#N)C1c1ccco1 (stereo not given) -3.6e-05
c1ccc2c(c1)ccc1nnc(-c3ccc4c(c3)OCO4)n12 1.5e-05
COc1cccc(-c2cc(C(=O)Nc3cc(C)n(Cc4ccc(Cl)cc4)n3)no2)c1 -2.5e-05
CCC(C)n1[nH]c(=O)c2c(C)cc(C)nc21 (stereo not given) -5.9e-05
CN(CC(=O)Nc1ccncc1)S(=O)(=O)c1ccccc1 -7.6e-05
CC(=O)Oc1cccc(/C=c2\sc3nc(-c4ccco4)nn3c2=O)c1 -3e-05
Cn1c(=O)cc(OCC(=O)N2CCN(c3cccc(C(F)(F)F)c3)CC2)c2ccccc21 6.8e-05
C=CCc1cc(C(=O)N2CCCCC2)ccc1O -0.000166
